# Source: PubChem
# The list is not random: actives were taken first. Their share in the collection is about 2.1%.
# IDE inh: inhibits human insulin-degrading enzyme in HEK cells; P14735; FAbetaB cleavage, fluorescence polarization; inhibition, % at 5.59 µM; actives 0.41% (n = 320,000);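 active = percent inhibition above the average of all tested compounds plus 3 SD, set per screening campaign, cut at about 16% in these data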;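 also: IDE supplied by intact live HEK cells; FP after avidin binding of uncleaved biotin substrate so inhibition keeps polarization high; 0% = DMSO wells and 100% = 60 µM reference IDE inhibitor Ii1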
# HDAC3 inh: human HDAC3 inhibition | recombinant HDAC3, fluorogenic peptide/trypsin coupled, fluorescence | O15379 | actives 0.15% (n = 320,000) | inhibition, % at 8.3 µM; in the data active = inhibition above about 26%, passing the limit was not always enough
# Mot1-301 SUMO: inhibitors of SUMOylation pathway: yeast Mot1-301 growth rescue | S. cerevisiae Mot1-301 growth rescue, ATP luminescence, 38.5C; percent above DMSO median, 100 means doubled | growth rescue, % at 18.8 µM | AID 2716 | actives 1% (n = 320,000);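 active = every valid replicate shows activation above 250% relative to neutral control wells; inactive = the rest, any valid replicate at or below 250%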;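 also: OY570 slx delta 5 strain wells were the positive control but not used for scaling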
# IDE act: activators of human insulin-degrading enzyme in cells; P14735; actives 0.073% (n = 340,000); HEK cells, FAbeta-B cleavage, fluorescence polarization; 0% vehicle, 100% cell-free pure enzyme wells; activation, % at 5.96 µM;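 active = activation above the mean of all tested compounds plus 3 SD, set per screening campaign, cut at about 17% in these data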
# LANA-H2B inh: blocks KSHV LANA binding to histone H2A/H2B; cell-free LANA-H2A/H2B peptide, fluorescence polarization; actives 0.6% (n = 320,000); Q9QR71; inhibition, % (no concentration beside the values); in the data active = inhibition mostly above about 10%, no sharp cut-off; inactive = mostly below about 6.7%
# Target sequence (Q9QR71 whole entry, looked up): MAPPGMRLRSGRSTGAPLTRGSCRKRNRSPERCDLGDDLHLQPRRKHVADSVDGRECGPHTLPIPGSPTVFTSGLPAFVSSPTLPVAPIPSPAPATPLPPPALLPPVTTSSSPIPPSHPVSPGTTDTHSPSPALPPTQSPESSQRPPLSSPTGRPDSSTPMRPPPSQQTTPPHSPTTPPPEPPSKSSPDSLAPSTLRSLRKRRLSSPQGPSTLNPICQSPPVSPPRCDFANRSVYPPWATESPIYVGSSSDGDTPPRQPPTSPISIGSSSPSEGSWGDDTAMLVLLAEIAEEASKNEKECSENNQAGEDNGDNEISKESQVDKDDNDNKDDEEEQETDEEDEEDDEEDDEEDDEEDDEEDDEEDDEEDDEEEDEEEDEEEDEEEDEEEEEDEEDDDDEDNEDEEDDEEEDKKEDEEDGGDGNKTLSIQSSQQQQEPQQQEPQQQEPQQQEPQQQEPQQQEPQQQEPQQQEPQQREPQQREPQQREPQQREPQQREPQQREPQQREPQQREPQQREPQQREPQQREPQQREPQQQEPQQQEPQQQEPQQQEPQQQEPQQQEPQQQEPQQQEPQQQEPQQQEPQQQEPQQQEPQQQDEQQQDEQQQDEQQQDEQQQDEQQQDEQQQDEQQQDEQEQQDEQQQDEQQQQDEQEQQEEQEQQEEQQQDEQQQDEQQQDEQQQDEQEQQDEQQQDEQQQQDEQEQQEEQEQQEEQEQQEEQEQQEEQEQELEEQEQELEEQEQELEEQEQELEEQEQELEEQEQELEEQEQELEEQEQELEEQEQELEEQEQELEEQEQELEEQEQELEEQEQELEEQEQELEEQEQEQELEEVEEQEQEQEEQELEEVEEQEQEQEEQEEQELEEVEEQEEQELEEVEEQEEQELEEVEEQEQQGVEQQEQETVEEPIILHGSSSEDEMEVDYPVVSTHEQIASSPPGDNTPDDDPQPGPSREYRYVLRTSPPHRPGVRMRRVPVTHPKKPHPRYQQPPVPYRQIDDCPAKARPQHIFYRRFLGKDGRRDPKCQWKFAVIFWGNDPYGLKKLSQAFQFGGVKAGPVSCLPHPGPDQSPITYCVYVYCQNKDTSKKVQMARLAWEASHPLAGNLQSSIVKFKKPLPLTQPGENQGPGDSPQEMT
# Starred values were filed as active, the others as inactive; / = no result given; + = active, no number.
SMILES,IDE inh,HDAC3 inh,Mot1-301 SUMO,IDE act,LANA-H2B inh
Cc1nnc(NC(=O)c2sc3nc(-c4cccs4)cc(C(F)(F)F)c3c2N)s1,19.1*,3.9,5.5,-27.3,8.4
O=C(NCC1CCCN(C(=O)c2cc(Cl)ccc2F)C1)c1ccc(F)cc1 (stereo not given),3.0,-1.5,3.1,-4.7,-3.3
CC(=O)N1Cc2ccccc2CC1C(=O)NCc1ccccc1F (stereo not given),-1.3,0.1,-1.4,6.0,-0.9
CCOC(=O)CSc1n[nH]c(NC(=O)c2cccc(C)c2)n1,-2.2,90.1*,13.1,-3.5,-0.2
N#C/C(=C\c1c[nH]c2ccc(Br)cc12)c1ccccn1,2.8,-3.5,35.4,-0.8,-2.1
COc1cc(/C=C(\C#N)c2nc3ccccc3[nH]2)cc(Br)c1OCc1ccc(F)cc1,-3.2,-2.7,4.0,0.0,-2.6
COc1ccccc1NS(=O)(=O)c1ccc(C(=O)Nc2ncccc2O)cc1,-3.6,79.2*,18.8,3.0,1.5
CCN(CC)C(=S)SSC(=S)N(CC)CC,5.1,0.9,130.7,-23.1,20.4*
CC1CCN(C2(O)C(=O)Nc3ccc([N+](=O)[O-])cc32)CC1 (stereo not given),-3.4,1.1,-5.2,3.8,2.0
CC(C)C[C@H](NC(=O)c1nc[nH]c1C(=O)NC1CCN(C(=O)OC(C)(C)C)CC1)C(=O)OCc1ccccc1,1.5,43.9*,-2.5,3.2,-0.5
Cc1ccc2c(c1)c1c(n2CC(O)Cn2ccnc2C)C(=O)CCC1 (stereo not given),1.9,-4.7,173.7,1.6,-1.0
CCO[C@H]1OC(C(=O)N2CCN(Cc3ccc4c(c3)OCO4)CC2)=C[C@@H](c2ccccc2)[C@@H]1CCCO,8.5,-1.1,6.2,-3.5,7.2
O=C(c1ccccn1)N(Cc1ccco1)C1(C(=O)NC2CCCCC2)CCCCC1,7.8,7.5,483.0,4.3,-0.6
Cc1ccc(C(=O)NC(=C(Cl)Cl)S(=O)(=O)c2ccccc2)cc1,-0.5,-9.1,-10.9,-2.6,14.3*
CC(C)(C)OC(=O)NCC1CCC(C(=O)NC[C@H](CC(=O)O)c2ccc(Cl)cc2)CC1 (stereo not given in full),-1.5,-4.3,336.5*,6.0,-0.4
O=C(COC(=O)c1ccc(S(=O)(=O)NCc2ccco2)cc1)Nc1ccccc1,/,/,/,5.0,/
S=c1[nH]cnc2sc(-c3ccccc3)cc12,19.0*,-1.2,106.0,-17.1,-6.2
CCn1c(=O)c(C(=O)NNC(=O)c2ccccc2Br)c(O)c2ccccc21,3.1,-0.8,-2.3,-3.7,26.6*
O=C(CN(C(=O)c1csnn1)c1ccccc1C(F)(F)F)NCc1ccccc1,-2.9,-0.4,35.1,2.9,4.3
Cc1cc(C(=O)N2CCCC(C(=O)c3cccc(C(F)(F)F)c3)C2)nc(C)n1 (stereo not given),6.9,2.4,-7.5,3.2,13.6*
CNc1ncnc2sc(-c3ccccc3)cc12,8.2,0.1,7.4,0.9,4.2
Cc1cc(C)cc(NS(=O)(=O)c2ccc3c(c2)C(C)(C)C(=O)N3C)c1,0.0,3.5,10.1,3.4,11.4*
COc1ccccc1CNC(=O)COC(=O)c1ccccn1,-10.8,-1.8,10.5,2.5,2.0
O=C(C1CCCN(S(=O)(=O)c2ccccc2[N+](=O)[O-])C1)N1CCN(c2ccccc2)CC1 (stereo not given),18.2*,-1.6,109.6,-2.8,-0.6
O=S(=O)(NC1CCCCC1Sc1ncccn1)c1ccc(Cl)cc1 (stereo not given),5.0,0.8,132.3,5.4,2.3
SMILES,IDE inh,HDAC3 inh,Mot1-301 SUMO,IDE act,LANA-H2B inh
COc1ccc(C2=Nn3c([n+](C)c4ccccc43)SC2)cc1,-0.3,31.2*,303.2,0.4,3.8
CCCCn1c(N)c(N(CCC(C)C)C(=O)c2cccc(-n3cnnn3)c2)c(=O)[nH]c1=O,-3.6,5.5,-6.9,4.7,-0.6
Cc1nnc(NCCc2ccccc2)c2ccccc12,6.2,13.9,-4.9,2.3,-5.6
NC1=NC[C@@H](Cc2ccc(O)cc2)N1CCc1cc(C(F)(F)F)cc(C(F)(F)F)c1,0.1,10.4,219.7,5.5,-3.4
Cc1cc(C)cc(-c2nnc(SCC(=O)c3c(N)n(C4CC4)c(=O)[nH]c3=O)o2)c1,/,/,/,-3.1,/
CN(C)c1ccc(C(C(=O)NCc2ccccc2)N(Cc2ccco2)C(=O)c2snc(C(N)=O)c2N)cc1 (stereo not given),10.5,2.7,9.0,-3.6,-2.9
CC(=O)c1ccc(N2CCN(C(=O)c3ccc(Cl)c(NC4=NC5CS(=O)(=O)CC5S4)c3)CC2)cc1 (stereo not given),4.1,6.7,9.0,-18.9,1.6
Cc1ccc(NC(=O)C(C)N2C(=O)c3ccccc3C2=O)c(C)c1 (stereo not given),4.2,0.4,-8.9,0.8,-6.7
CCOC(=O)C1CCN(C(=S)NC2CC3C=CC2C3)CC1 (stereo not given),5.0,5.3,-8.8,/,20.5*
COc1ccc(S(=O)(=O)N2CCC(Nc3ccccc3Cl)CC2)cc1,/,-8.5,7.6,-5.6,38.0*
CC(C)C[C@H](NC(=O)c1nc[nH]c1C(=O)NC1CCN(C(=O)OC(C)(C)C)CC1)C(=O)OC(C)(C)C,-1.6,21.9,-14.5,8.5,-1.3
O=C(CC1SC(N2CCCCC2)=NC1=O)Nc1cccc(C(=O)O)c1 (stereo not given),4.1,-4.7,11.7,1.5,14.0*
CC1CC(=O)Nc2ccc([N+](=O)[O-])cc2N1C (stereo not given),1.5,1.4,2.9,2.8,-1.3
COc1ccc(C(=O)n2nc(-c3ccco3)nc2N)cc1,6.9,84.1*,4.9,3.6,8.7
COc1ccc(CCNC(=O)COC(=O)C2CC2C)cc1OC (stereo not given),-2.8,4.7,3.7,21.6*,-1.8
N#CC(c1nc2ccccc2nc1N1CCCC1)S(=O)(=O)c1ccccc1 (stereo not given),-0.1,-38.0,-2.8,1.8,16.7*
O=C(c1cc(Cl)nc2ccccc12)N1CCN(Cc2ccc3c(c2)OCO3)CC1,0.5,2.3,57.1,2.4,20.8*
CN1CCCC(OC(=O)c2cc(Cl)ccc2Cl)C1 (stereo not given),3.7,-7.6,6.3,-0.6,-2.1
CCCCCCCNC(=O)C1(CC2CC(c3cccc(Br)c3)=NO2)CCNCC1 (stereo not given),-2.6,4.2,-3.3,19.0*,0.4
COC(=O)[C@@]12CCCCN1[C@H](c1ccc(-c3cccc(Cl)c3)c(OC)c1)[C@@H]1C(=O)N(C)C(=O)[C@@H]12,3.6,32.7*,5.7,-0.2,-0.2
NC1=NC[C@H](CC2CCCCC2)N1CCc1cc(C(F)(F)F)cc(C(F)(F)F)c1,3.5,9.0,-39.0,25.6*,1.8
